This note sets out measurements from PubChem BioAssay AID1578 (Sanford-Burnham Center for Chemical Genomics, 2009).

Screen size: about 290,000 compounds; about 3,000 (1%) were called active. This is one part of a sample in which actives are shown more often than they occur. Cut-off read from the data, not from the text of the source: active = inhibition mostly above about 36% (no sharp cut-off); inactive = mostly below about 34%.

In general, inhibition refers to the change of the read-out against control, counted positive when it falls.

The assay is described as follows: inhibition of NOD1-driven NF-kB reporter – cell-based, luminescence, uHTS, primary screen (AID 1578).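 Note: HEK-293T reporter cells stimulated with the NOD1 agonist gamma-tri-DAP.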 Conditions: NOD1-driven NF-kB luciferase reporter cells, at 4 µM, active compounds read high. A general note: Reporter assays use an easily measured gene product as a stand-in for the process of interest.
With `CCOc1ccc(/C=C/c2nc(C#N)c(NCCCOC)o2)cc1`, the inhibition is -11.6% (inactive).
Consider `O=C(O)CSc1ncnc2sc(-c3ccccc3)cc12`, for which the inhibition is -16.7% (inactive).
In the case of `O=C(O)c1cccc(NC(=O)c2cccc(S(=O)(=O)N3CCc4ccccc43)c2)c1`, the inhibition was 29.9% (inactive).
On to `CCN1CCCC1CNC(=O)C(=O)NC` (centres undefined), for which the inhibition is -17.4% (inactive).
Consider `Cc1nccn1CCCNC(=O)C1CCC(=O)N(Cc2ccccc2F)C1` (centres undefined), for which the inhibition is -13.5% (inactive).
For the compound `N#CC1=C(N2CCCCC2)c2cc3c(n2C1=O)CCCC3`, the inhibition is 7.7% (inactive).
For the compound `COc1ccc(N(C(=O)CCl)C(C(=O)NCCc2ccccc2)c2cccs2)cc1Cl` (centres undefined), the inhibition was 63.5% (inactive).
`CCOC(=O)/C(=N\Nc1ccccc1)S(=O)(=O)c1ccccc1`: the inhibition was 0.6% (inactive).
In the case of `COc1ccc(CCN2C(=NC(=O)C(C)C)SC3CS(=O)(=O)CC32)cc1OC` (centres undefined) it was -10.6% (inactive); in that of `O=Cc1cc(CCC(=O)O)ccc1O`, 63% (active).
For `Cc1cnc(NC(=O)c2nn(C)cc2[N+](=O)[O-])s1`, the inhibition was 24.8% (inactive).
As to `COc1ccc(CNC(=O)CC(C)CC2=NS(=O)(=O)c3ccccc3N2)cc1` (centres undefined), the inhibition was -5.1% (inactive).
As to `CCOC(=O)c1c(C)c2c(=O)[nH]cnc2n1-c1ccccc1`, the inhibition is 32.5% (active).
On to `Cc1cc(NC(=O)CSc2cn(CCNC(=O)c3ccccc3)c3ccccc23)no1`, for which the inhibition is 11.3% (inactive).
Take `C#CCSc1ncc(S(=O)(=O)c2ccccc2)c(=O)[nH]1`: the inhibition is 7.6% (inactive).
As for `O=C(Cc1c(O)c2ccccc2oc1=O)c1ccc(C(F)(F)F)cc1`, the figure is -10.7% (inactive); as for `COc1cc(/C=C2\SC(=S)NC2=O)ccc1OS(=O)(=O)c1ccccc1`, 4.1% (inactive); as for `CCCCn1c(SCC(=O)c2ccccc2)nc2ccsc2c1=O`, 21.6% (inactive).
As to `CN1C(=S)SC(/[N+]([O-])=C/c2ccc(Cl)cc2)C1(C)C` (centres undefined), the inhibition was 12% (inactive).
As to `Cc1cc(C(=O)N2CCCC(CCC(=O)N3CCN(c4ccccn4)CC3)C2)c(C)o1` (centres undefined), the inhibition is -25.2% (inactive).
For `COc1ccc(C(=O)N(C)Cc2ccccc2)cc1Br`, the inhibition was -39.1% (inactive).
For the compound `c1ccc2oc(C3=NNC(=NC4CC4)SC3)cc2c1`, the inhibition is 86.6% (active).
Regarding `CC(C)[C@H](NC(=O)[C@@H]1CSC2c3ccccc3C(=O)N21)C(=O)NCc1ccncc1` (some centres undefined), the inhibition was -23.2% (inactive).
With `COC(=O)c1c(NC(=O)CN2C(=O)NC3(CCC(C(C)(C)C)CC3)C2=O)sc2c1CCCCC2` (centres undefined), the inhibition is -10.4% (inactive).
With `CC(C)C(=O)N1CCC2(CC1)Oc1ccc(Cl)cc1C(=O)C21CC(c2ccc(Cl)cc2)=NO1` (centres undefined), the inhibition is -3.8% (inactive).
With `CN1C(=O)Cc2cc(S(=O)(=O)NCCc3ccc(Cl)cc3)ccc21`, the inhibition was -20.9% (inactive).
With `COc1cc(/C=C2\CCOC2=O)cc(OC)c1OC`, the inhibition was -9.9% (inactive).
Turning to `Cc1[nH]n(-c2ccccc2)c(=O)c1/C=N/N1C(=O)c2ccc3c4c(ccc(c24)C1=O)CC3`, the inhibition was 90.8% (active).
For `Fc1ccc(-c2cnn3c(-c4ccncc4)ccnc23)cc1`, the inhibition is -51.9% (inactive).
With `Cc1sc2ncnc(NCc3ccco3)c2c1C`, the inhibition was -21.2% (inactive).
With `O=C(NNS(=O)(=O)c1ccccc1)c1ccc(F)cc1`, the inhibition was -11.4% (inactive).
As for `CCOC(=O)c1ccc(NC(=S)N2CCN(CCNC3=CC(=O)CC(C)(C)C3)CC2)cc1`, the inhibition is -30.1% (inactive).
In the case of `CC1(C)CC(=O)C=C(NC2=CC3OC(c4ccccc4)OCC3OC2=O)C1` (centres undefined) it was 61.7% (active); in that of `CC(C)NC(=O)CSc1nnc(-c2ccc3ncccc3c2)n1C`, -3.6% (inactive).
Consider `CCOC(=O)C1=C(c2ccccc2)N=C2SCC(=O)N2C1c1ccc(OCC)c(OCC)c1` (centres undefined), for which the inhibition was -4% (inactive).
For the compound `COc1ccc(S(=O)(=O)NCc2ccccc2)cc1`, the inhibition was 9.2% (inactive).
Take `CCOc1ccc(CN(C)c2nc(-c3cccnc3)nc3ccccc23)cc1OC`: the inhibition was 55.2% (active).
As for `COc1ccc(S(=O)(=O)NCCc2c(C)nn(C)c2Oc2ccccc2)cc1`, the figure is -4.8% (inactive); as for `CCN(CC)C(=O)Cn1cc(C(=O)C(=O)N(CC)C2CCCCC2)c2ccccc21`, -4.6% (inactive); as for `CCN(CCCNC(=O)c1c(C)cc(=O)oc1C)c1ccccc1`, 8.4% (inactive).
As for `NC(=O)c1nn(-c2ccc(Oc3ccccc3)cc2)c(=O)cc1O`, the inhibition was -23.2% (inactive).
Consider `CCC(c1nnnn1C(C)C)N1CCN(C2CCCC2)CC1` (centres undefined), for which the inhibition was -14% (inactive).
Take `Fc1cccc2sc(Nc3nnc(-c4ccco4)o3)nc12`: the inhibition is 104% (active).
As to `Cc1csc(NC(=O)c2cc3c(s2)CCC3)n1`, the inhibition is 5.9% (inactive).
Regarding `CN(CC(=O)Nc1ccc(Cl)c(Cl)c1)C1CCCCC1`, the inhibition was -29.4% (inactive).
With `CCCCN(Cc1ccccc1)S(=O)(=O)c1c(N)n(C)c(=O)n(C)c1=O`, the inhibition was -10.5% (inactive).
In the case of `O=C(O)c1cccnc1SCC(=O)C12CC3CC(CC(C3)C1)C2`, the inhibition was -9.5% (inactive).
As for `O=C(Nc1ccc(Cc2ccncc2)cc1)c1ccc(S(=O)(=O)N2CCOCC2)cc1`, the figure is 31.5% (inactive); as for `Cc1ccc(NC(=O)C2CC(=O)n3ncnc3N2)cc1C` (centres undefined), -33.1% (inactive).
For `Clc1ccc(CSc2nnc(-c3ccc4c(c3)OCO4)o2)cc1`, the inhibition is -7.9% (inactive).
For the compound `C=CCC1(CC=C)CCCN1C(=O)c1cc(COc2cccc(OC)c2)on1`, the inhibition is 0.2% (inactive).
Regarding `COc1cc2c3nnc(-c4ccc(F)cc4)c-3cn(Cc3ccc(F)cc3)c2cc1OC`, the inhibition was 108% (active).
As for `O=C(NNS(=O)(=O)c1ccccc1)C1CC(c2cccnc2)=NO1` (centres undefined), the figure is -32.5% (inactive).
Regarding `Cc1ccc(NC(=O)CCn2cccc2)cc1`, the inhibition was 3.6% (inactive).
In the case of `O=S(=O)(c1ccccc1)N1CCC2(CC1)CO2` it was 75.5% (active).
Regarding `COc1ccc(-c2nc3ccccc3n2Cc2ccccc2)cc1`, the inhibition was 14.3% (inactive).
As for `O=C(c1cc2ccccc2oc1=O)N(Cc1ccccc1)Cc1ccc2c(c1)OCO2`, the inhibition was 50.1% (active).
As for `COc1ccc(CC(=O)OCN2C(=O)c3ccccc3C2=O)cc1`, the inhibition was 0.1% (inactive).
In the case of `COc1cccc(/C=N/Nc2ccc([N+](=O)[O-])cc2)c1O` it was -2.8% (inactive).
